According to PubChem BioAssay (NCATS):
“And” between values parts separate entries of the source, which are not always exact repeats. Equal values may be shown once. Records with an inconclusive call do not appear. Where a call stands in place of a potency, no number is given. Where a structure was tested more than once in an assay, its records may differ in their call. The source made the active and inactive calls. Unless noted, the call rests on the fitted dose curve; in most records, active means well fitted curve in the direction sought with a large enough effect; inconclusive means small, poorly fitted or top-dose-only effect, or another doubt; inactive means no such curve, though single readings can be large; an effect the other way counts as inactive or inconclusive.

Key:
[1] = Primary qHTS for small molecule stabilizers of the endoplasmic reticulum resident proteome: Secreted ER Calcium Modulated Protein (SERCaMP) assay (AID 1508630)
Outline: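 The SH-SY5Y reporter protocol was run at 3 concentrations up to 38.3 uM (primary) or 11 concentrations (follow-up): 16 h compound, 100 nM thapsigargin for 4 h, then extracellular luciferase luminescence.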

[2] = A High-Content qHTS Against Drug Library for the Identification of Small Molecules that Inhibit DYT1 Early Onset Primary Dystonia-Associated Cell Pathology (AID 1645839; calls by dose curve; further: series mostly up to about 46 µM)
Outline: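 High-content imaging quantified EGFP-TorsinA mislocalization in HEK293-derived cells inducibly expressing DYT1 mutant torsinA, after 48 h exposure to compound given together with tetracycline induction. Cell count served as a toxicity channel alongside %pathology.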

[3] = Primary qHTS for inhibitors of nuclear receptor binding SET domain protein 2 (NSD2) in an isogenic RCH-ACV NSD2 p.E1099K mutant (9B) (AID 1645876); further: nearly all actives have a fitted effect of over 70% in size; further: potency means the concentration at half of the fitted maximal effect
[4] = Primary qHTS for inhibitors of nuclear receptor binding SET domain protein 2 (NSD2) in an RCH-ACV wild type WT cells (2C) (AID 1645877); further: nearly all actives have a fitted effect of over 70% in size; further: potency means the concentration at half of the fitted maximal effect
[5] = target: Cytochrome P450 2D6 (Homo sapiens) (UniProt P10635); experiment: Cytochrome P450 family 2 subfamily D member 6 (CYP2D6) small molecule antagonists: luciferase biochemical (cell-free) qHTS assay (AID 1645840; active means well fitted curve in the direction sought with a large enough effect in the repeat runs; an effect the other way counts as inactive or inconclusive; further: nearly all actives have a fitted effect of over 55% in size; further: potency means the concentration at half of the fitted maximal effect)
Chain of Cytochrome P450 2D6 (Homo sapiens) (P10635 whole entry, looked up): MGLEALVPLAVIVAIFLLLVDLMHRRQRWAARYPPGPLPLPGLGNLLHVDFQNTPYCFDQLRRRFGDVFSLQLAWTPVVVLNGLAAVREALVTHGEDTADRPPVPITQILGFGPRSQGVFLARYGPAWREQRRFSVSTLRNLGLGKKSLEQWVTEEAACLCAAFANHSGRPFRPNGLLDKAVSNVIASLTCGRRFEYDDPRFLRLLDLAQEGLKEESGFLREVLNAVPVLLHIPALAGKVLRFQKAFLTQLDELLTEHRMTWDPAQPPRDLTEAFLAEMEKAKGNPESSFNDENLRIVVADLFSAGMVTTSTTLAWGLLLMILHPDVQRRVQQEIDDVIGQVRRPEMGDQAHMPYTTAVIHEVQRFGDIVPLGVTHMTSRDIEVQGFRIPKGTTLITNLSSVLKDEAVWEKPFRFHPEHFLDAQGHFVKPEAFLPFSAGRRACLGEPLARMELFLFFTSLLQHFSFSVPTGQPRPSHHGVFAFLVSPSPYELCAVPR
Outline: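 P450-Glo CYP2D6 system: proluciferin substrate converted by enzyme to luciferin, read by luminescence proportional to activity. Enzyme-substrate mix with compound 10 min at room temperature, then NADPH regeneration 1 h before detection reagent.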

[6] = target: Cytochrome P450 3A4 (Homo sapiens) (UniProt P08684); experiment: Cytochrome P450 family 3 subfamily A member 4 (CYP3A4) small molecule antagonists: luciferase qHTS assay (AID 1645841; active means well fitted curve in the direction sought with a large enough effect in the repeat runs; an effect the other way counts as inactive or inconclusive; further: nearly all actives have a fitted effect of over 45% in size)
Chain of Cytochrome P450 3A4 (Homo sapiens) (P08684 whole entry, looked up): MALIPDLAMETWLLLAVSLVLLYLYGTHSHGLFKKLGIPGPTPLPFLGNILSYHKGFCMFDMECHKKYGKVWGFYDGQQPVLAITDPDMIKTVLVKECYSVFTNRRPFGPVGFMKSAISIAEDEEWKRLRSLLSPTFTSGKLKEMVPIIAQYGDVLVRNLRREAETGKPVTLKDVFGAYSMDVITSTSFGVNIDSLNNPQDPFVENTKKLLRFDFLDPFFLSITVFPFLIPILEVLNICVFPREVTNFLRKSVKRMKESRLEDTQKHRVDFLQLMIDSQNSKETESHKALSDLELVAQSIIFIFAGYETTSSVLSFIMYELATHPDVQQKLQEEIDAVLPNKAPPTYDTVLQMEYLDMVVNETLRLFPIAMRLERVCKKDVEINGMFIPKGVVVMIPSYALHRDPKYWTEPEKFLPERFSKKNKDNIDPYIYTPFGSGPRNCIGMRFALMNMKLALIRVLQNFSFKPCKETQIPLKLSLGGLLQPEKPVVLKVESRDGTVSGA
Outline: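 Luminescent CYP3A4 activity readout: compounds plus enzyme-substrate mix 10 min at room temperature, reaction started with NADPH regenerating system for 1 h, stopped with detection reagent, read after 20 min. Ketoconazole served as control.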

[7] = target: Cytochrome P450 2C9 (Homo sapiens) (UniProt P11712); experiment: Cytochrome P450 family 2 subfamily C member 9 (CYP2C9) small molecule antagonists: luciferase biochemical (cell-free) qHTS assay (AID 1645842; active means well fitted curve in the direction sought with a large enough effect in the repeat runs; an effect the other way counts as inactive or inconclusive; further: nearly all actives have a fitted effect of over 55% in size; further: potency means the concentration at half of the fitted maximal effect)
Chain of Cytochrome P450 2C9 (Homo sapiens) (P11712 whole entry, looked up): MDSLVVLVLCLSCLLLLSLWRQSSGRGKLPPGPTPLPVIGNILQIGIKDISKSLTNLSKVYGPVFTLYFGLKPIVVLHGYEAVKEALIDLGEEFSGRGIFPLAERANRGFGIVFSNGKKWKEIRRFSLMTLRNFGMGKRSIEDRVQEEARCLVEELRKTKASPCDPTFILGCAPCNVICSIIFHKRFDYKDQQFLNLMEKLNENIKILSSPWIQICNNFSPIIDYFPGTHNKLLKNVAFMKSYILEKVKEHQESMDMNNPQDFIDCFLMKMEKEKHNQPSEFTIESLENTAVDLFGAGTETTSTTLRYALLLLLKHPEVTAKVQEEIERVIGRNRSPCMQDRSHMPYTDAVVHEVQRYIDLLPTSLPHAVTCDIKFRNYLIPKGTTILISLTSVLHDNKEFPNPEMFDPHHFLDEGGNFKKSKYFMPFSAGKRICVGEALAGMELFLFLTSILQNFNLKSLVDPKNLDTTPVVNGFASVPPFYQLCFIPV
Outline: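 P450-Glo CYP2C9 system: proluciferin substrate with enzyme in mix containing 0.4% BSA, 10 min at room temperature, then NADPH regeneration solution added and incubated 1 h at 37C. Detection reagent stopped reaction; luminescence read after 20 min as RLU.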

Papain (Carica papaya) = Papain (Carica papaya) (UniProt P00784); experiment: Primary qHTS assay for inhibitors of the protease papain (AID 1645873);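 further: papain turnover of Z-FR-AMC read as the AMC fluorescence gain over 10 min; series mostly up to about 50 µM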
Chain of Papain (Carica papaya) (P00784 whole entry, looked up): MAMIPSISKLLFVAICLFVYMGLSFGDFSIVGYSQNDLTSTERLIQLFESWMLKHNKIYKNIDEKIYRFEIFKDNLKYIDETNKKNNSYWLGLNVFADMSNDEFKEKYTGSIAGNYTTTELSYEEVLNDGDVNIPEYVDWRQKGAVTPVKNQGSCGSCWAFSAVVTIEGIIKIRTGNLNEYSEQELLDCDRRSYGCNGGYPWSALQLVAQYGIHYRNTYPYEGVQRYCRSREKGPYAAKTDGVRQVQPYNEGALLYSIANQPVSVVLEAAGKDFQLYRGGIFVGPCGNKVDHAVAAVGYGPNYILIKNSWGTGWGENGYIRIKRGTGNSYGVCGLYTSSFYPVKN

For `CC(=O)OCC(=O)[C@@]12OC(C)(C)O[C@@H]1C[C@H]1[C@@H]3C[C@H](F)C4=CC(=O)C=C[C@]4(C)[C@@]3(F)[C@@H](O)C[C@@]12C`, the Potency [1] was “inactive”, the Potency [2] was “inactive” and the Potency [3] was “inactive”. For the same compound, the Potency [4] was 0.9 nM (active) and inactive.

With `CC(=O)O[C@]1(C(C)=O)CC[C@H]2[C@@H]3C[C@H](C)C4=CC(=O)CC[C@]4(C)[C@H]3CC[C@@]21C` the Potency [1] was “inactive”, the Potency [5] was “inactive” and the outcome [6] was “inactive”. The Potency [7] was 3.09 µM (active) and the Potency [3] was 25.8 µM (active).

For `COc1cccc(OC)c1C(=O)N[C@@H]1C(=O)N2[C@@H]1SC(C)(C)[C@@H]2C(=O)O`, the Potency [1] was “inactive”, the Potency [5] was “inactive” and the Potency [7] was “inactive”. The Potency [3] was “inactive” and the Potency [4] was “inactive”.

In the case of `CCCCCCCCCCOCC(O)CN` (stereo not drawn), the Potency [1] is reported as “inactive”, the Potency [5] is reported as 4.83 µM (active) and the Potency [7] is reported as 10.8 µM (active).

With `CNCCC=C1c2ccccc2CCc2ccccc21` the Potency [1] was “inactive”, the Potency [5] was 4.77 µM (active) and the Potency [7] was “inactive”. The Potency (Papain (Carica papaya)) was “inactive”, the Potency [3] was 23.1 µM (active) and the Potency [4] was 20.6 µM (active).

For `CC(=O)Oc1ccc2c(c1)CC[C@@H]1[C@@H]2CC[C@]2(C)[C@@H](O)CC[C@@H]12`, the Potency [1] was “inactive”, the Potency [2] was “inactive” and the Potency [7] was “inactive”. For the same compound, the Potency [3] was 13.3 µM (active) and the Potency [4] was 8.41 µM (active).

In the case of `O=C(COc1ccc(Cl)cc1)N1CCN(Cc2ccc3c(c2)OCO3)CC1`, the Potency [1] is reported as “inactive”, the Potency [5] is reported as 0.436 µM (active) and the Potency [7] is reported as 12.3 µM (active).

With `C[C@]12CC[C@@H]3c4ccc(O)cc4CC[C@H]3[C@@H]1CC[C@@H]2O` the Potency [1] was “inactive”, the Potency [5] was “inactive” and the Potency [7] was “inactive”. The Potency (Papain (Carica papaya)) was “inactive”, the Potency [3] was 16.6 µM (active) and the Potency [4] was 7.42 µM (active).

With `C=C(CC)C(=O)c1ccc(OCC(=O)O)c(Cl)c1Cl` the Potency [1] was “inactive”, the Potency [5] was “inactive” and the Potency [7] was 3.89 µM (active). For the same compound, the Potency [3] was 21.1 µM (active).

With `CC(C)(C)CC(C)(C)c1ccc(OCCOCC[N+](C)(C)Cc2ccccc2)cc1` the Potency [1] was “inactive”, the Potency [3] was 1.19 µM (active) and 1.83 µM (active) and the Potency [4] was 944 nM (active) and 1.63 µM (active).

In the case of `CCOc1ccc(Cc2nccc3cc(OCC)c(OCC)cc23)cc1OCC`, the Potency [1] is reported as “inactive”, the Potency [5] is reported as 13.8 µM (active) and the Potency [7] is reported as 1.74 µM (active). The Potency [3] was 2.37 µM (active) and the Potency [4] was 2.37 µM (active).

For `CC1(C)CCC(NC(=O)[C@@H](N)CCC(=O)O)CC1`, the Potency [1] was “inactive” and the Potency (Papain (Carica papaya)) was “inactive”.

With `C[N+]1(CCCCC[N+]2(C)CCCC2)CCCC1` the Potency [1] was “inactive”, the Potency [5] was “inactive” and the Potency (Papain (Carica papaya)) was “inactive”.

In the case of `O=C1CCC(c2ccc(-n3ccnc3)cc2)=NN1`, the Potency [1] is reported as “inactive” and the Potency (Papain (Carica papaya)) is reported as “inactive”.

In the case of `C1CCc2nnnn2CC1`, the Potency [1] is reported as “inactive” and the Potency (Papain (Carica papaya)) is reported as “inactive”.

For `CC(C)=CCC1C(=O)N(c2ccccc2)N(c2ccccc2)C1=O`, the Potency [1] was “inactive”, the Potency [5] was “inactive” and the Potency [7] was “inactive”. The Potency [3] was 16.8 µM (active) and the Potency [4] was 15 µM (active).
